# Records with an inconclusive call do not appear. The source made the active and inactive calls. Rule for the calls: active = hit-call score of the fitted dose curve at least 0.9, where 1 is the maximum; inconclusive = response in the unintended direction; inactive = score below 0.9.
# Columns and labels:
# [1] = molecular target: Voltage-dependent N-type calcium channel subunit alpha-1B (Rattus norvegicus) (UniProt Q02294); assay: NVS_IC_rCaChN: NovaScreen (NVS) Ion Channel Assay for rat Calcium Channel, Type N (CaChN) (AID 2283317)
# NCBI gene 24521 = assay: NVS_IC_rKATPCh: NovaScreen (NVS) Ion Channel Assay for rat Potassium Channel, ATP-Sensitive (KATPCh) (AID 2283319)
# In short: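 Primary duplicate screen at 25 uM, then singleton concentration series to 50 uM maximum, in a rat cortex membrane radioligand displacement assay. Binding measured by filtration and scintillation 2 h post-dose; DMSO baseline.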
# [2] = molecular target: Sodium channel protein type 1 subunit alpha (Rattus norvegicus) (UniProt P04774); assay: NVS_IC_rNaCh_site2: NovaScreen (NVS) Ion Channel Assay for rat Sodium Channel, Site 2 (NaCh) (AID 2283322);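 note: hit means loss of radioligand binding signal relative to DMSO so AC50 marks displacement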
# In short: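 Initial duplicate single-point testing at 25 uM, followed by concentration-response runs for actives. Binding of radioligand to rat forebrain membranes quantified after 1 h via filter-based radiodetection.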
# [3] = molecular target: rat Thyrotropin Releasing Hormone Receptor (TRH), Trhr (gene 25570) (UniProt Q01717); assay: NVS_GPCR_rTRH: NovaScreen (NVS) G Protein-Coupled Receptor Assay for rat Thyrotropin Releasing Hormone Receptor (TRH) (AID 2283329);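 note: hit means lower bound tracer signal versus DMSO baseline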
# In short: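 Rat forebrain membrane prep, radioligand displacement, filter scintillation readout at 4 h. Single conc 25 uM, duplicate; actives retested as concentration series. DMSO = negative control/baseline.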
# [4] = molecular target: human Serotonin, 5-Hydroxytryptamine Receptor 3 (5HT3), HTR3A (gene 3359) (UniProt P46098); assay: NVS_LGIC_h5HT3: NovaScreen (NVS) Ligand-Gated Ion Channel Assay for human Serotonin, 5-Hydroxytryptamine Receptor 3 (5HT3) (AID 2283325)
# In short: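 Initially tested at 25 uM in duplicate, then up to 50 uM in concentration-response for actives, compounds competed with a radioligand for HEK293-derived human 5-HT3 receptor. Bound counts were measured by filtration and scintillation at 1 h; loss of signal versus DMSO.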
# [5] = molecular target: rat Opioid Receptor, Non-selective Binding, Oprm1 (gene 25601) (UniProt P33535); assay: NVS_GPCR_rOpiate_NonSelective: NovaScreen (NVS) G Protein-Coupled Receptor Assay for rat Opioid Receptor, Non-selective Binding (AID 2283318)
# In short: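 Filter-based radioligand displacement using rat forebrain membrane preparations, measured 1.5 h post-dosing. Single-concentration duplicate screen at 25 uM, follow-up in concentration series; activity taken as signal loss relative to DMSO.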
# [6] = molecular target: bovine Gamma-Aminobutyric Acid Type A Receptor BDZ, alpha 5 site (GABARa5), GABRA5 (gene 523515) (UniProt Q08E50); assay: NVS_LGIC_bGABARa5: NovaScreen (NVS) Ligand-Gated Ion Channel Assay for bovine Gamma-Aminobutyric Acid Type A Receptor BDZ, alpha 5 site (GABARa5) (AID 2283323)
# In short: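 Tested first in duplicate at a single 25 uM, with hits re-run in concentration series to a 50 uM maximum. Bovine hippocampal membranes; specific radioligand displacement measured by filter scintillation counting 1 hr post-dose.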
# [7] = molecular target: rat Glutamate, NMDA Agonist Site (GluNMDA), Grin1 (gene 24408) (UniProt P35439); assay: NVS_LGIC_rGluNMDA_Agonist: NovaScreen (NVS) Ligand-Gated Ion Channel Assay for rat Glutamate, NMDA Agonist Site (GluNMDA) (AID 2283327)
# In short: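 Radioligand displacement at the agonist site on rat forebrain membrane preparations, read by filter scintillation after 1 h. Chemicals were first run at 25 uM in duplicate; those passing threshold were titrated to a 50 uM maximum.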
# [8] = NVS_IC_rCaDHPRCh_L: NovaScreen (NVS) Ion Channel Assay for rat Calcium Channel, Type L, Dihydropyridine Site (CaDHPRCh_L) (AID 2283320)
# In short: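 Rat cortex membrane preparation; dihydropyridine-site radioligand displacement read 1 h post-dose by filtration and scintillation. Primary single-point screen 25 uM in duplicate, then concentration series to 50 uM maximum; DMSO as negative control.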
# [9] = molecular target: rat Glutamate, AMPA Site (AMPA), Gria1 (gene 50592) (UniProt P19490); assay: NVS_LGIC_rAMPA: NovaScreen (NVS) Ligand-Gated Ion Channel Assay for rat Glutamate, AMPA Site (AMPA) (AID 2283324)
# In short: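 Screening at 25 uM in duplicate preceded concentration series reaching 50 uM for qualifying compounds. Radioligand displacement on rat forebrain membranes, 1 h, filter-based scintillation readout; reduced binding relative to DMSO.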
# Chain of rat Opioid Receptor, Non-selective Binding, Oprm1 (gene 25601) (P33535 whole entry, looked up): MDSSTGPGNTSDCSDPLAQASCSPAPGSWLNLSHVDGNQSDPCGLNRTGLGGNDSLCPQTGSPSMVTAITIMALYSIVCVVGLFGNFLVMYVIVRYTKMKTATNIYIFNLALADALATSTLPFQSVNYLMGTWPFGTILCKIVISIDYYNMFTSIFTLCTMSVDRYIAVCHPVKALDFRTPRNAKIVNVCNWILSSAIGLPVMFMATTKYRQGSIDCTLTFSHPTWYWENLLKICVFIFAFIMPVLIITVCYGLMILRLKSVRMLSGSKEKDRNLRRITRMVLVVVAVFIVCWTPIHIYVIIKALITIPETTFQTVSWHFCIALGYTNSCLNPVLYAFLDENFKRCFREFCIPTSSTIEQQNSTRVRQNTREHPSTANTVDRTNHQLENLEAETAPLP
# Chain of rat Thyrotropin Releasing Hormone Receptor (TRH), Trhr (gene 25570) (Q01717 whole entry, looked up): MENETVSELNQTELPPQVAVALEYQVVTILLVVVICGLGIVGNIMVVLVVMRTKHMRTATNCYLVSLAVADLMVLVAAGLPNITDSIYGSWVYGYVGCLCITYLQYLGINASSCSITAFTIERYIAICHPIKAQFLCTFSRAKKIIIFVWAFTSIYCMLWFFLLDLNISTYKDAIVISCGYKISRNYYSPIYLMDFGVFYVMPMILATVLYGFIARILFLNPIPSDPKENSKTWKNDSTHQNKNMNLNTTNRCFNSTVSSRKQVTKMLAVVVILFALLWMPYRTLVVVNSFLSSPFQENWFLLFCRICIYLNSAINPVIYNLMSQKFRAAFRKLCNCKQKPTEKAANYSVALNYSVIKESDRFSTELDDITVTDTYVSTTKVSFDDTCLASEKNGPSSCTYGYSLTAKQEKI
# Chain of bovine Gamma-Aminobutyric Acid Type A Receptor BDZ, alpha 5 site (GABARa5), GABRA5 (gene 523515) (Q08E50 whole entry, looked up): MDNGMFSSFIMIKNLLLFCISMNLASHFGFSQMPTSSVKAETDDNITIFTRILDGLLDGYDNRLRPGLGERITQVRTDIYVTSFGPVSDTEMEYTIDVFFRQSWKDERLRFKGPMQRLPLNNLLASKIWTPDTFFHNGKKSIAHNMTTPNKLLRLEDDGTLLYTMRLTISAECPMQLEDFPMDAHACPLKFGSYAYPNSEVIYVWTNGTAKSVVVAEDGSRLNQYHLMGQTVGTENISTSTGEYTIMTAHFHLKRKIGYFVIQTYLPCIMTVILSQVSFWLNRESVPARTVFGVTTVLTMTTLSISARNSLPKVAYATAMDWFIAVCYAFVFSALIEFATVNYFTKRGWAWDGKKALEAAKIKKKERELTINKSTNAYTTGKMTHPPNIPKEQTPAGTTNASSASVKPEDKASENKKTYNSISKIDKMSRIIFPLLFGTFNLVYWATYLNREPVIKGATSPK
# Chain of rat Glutamate, AMPA Site (AMPA), Gria1 (gene 50592) (P19490 whole entry, looked up): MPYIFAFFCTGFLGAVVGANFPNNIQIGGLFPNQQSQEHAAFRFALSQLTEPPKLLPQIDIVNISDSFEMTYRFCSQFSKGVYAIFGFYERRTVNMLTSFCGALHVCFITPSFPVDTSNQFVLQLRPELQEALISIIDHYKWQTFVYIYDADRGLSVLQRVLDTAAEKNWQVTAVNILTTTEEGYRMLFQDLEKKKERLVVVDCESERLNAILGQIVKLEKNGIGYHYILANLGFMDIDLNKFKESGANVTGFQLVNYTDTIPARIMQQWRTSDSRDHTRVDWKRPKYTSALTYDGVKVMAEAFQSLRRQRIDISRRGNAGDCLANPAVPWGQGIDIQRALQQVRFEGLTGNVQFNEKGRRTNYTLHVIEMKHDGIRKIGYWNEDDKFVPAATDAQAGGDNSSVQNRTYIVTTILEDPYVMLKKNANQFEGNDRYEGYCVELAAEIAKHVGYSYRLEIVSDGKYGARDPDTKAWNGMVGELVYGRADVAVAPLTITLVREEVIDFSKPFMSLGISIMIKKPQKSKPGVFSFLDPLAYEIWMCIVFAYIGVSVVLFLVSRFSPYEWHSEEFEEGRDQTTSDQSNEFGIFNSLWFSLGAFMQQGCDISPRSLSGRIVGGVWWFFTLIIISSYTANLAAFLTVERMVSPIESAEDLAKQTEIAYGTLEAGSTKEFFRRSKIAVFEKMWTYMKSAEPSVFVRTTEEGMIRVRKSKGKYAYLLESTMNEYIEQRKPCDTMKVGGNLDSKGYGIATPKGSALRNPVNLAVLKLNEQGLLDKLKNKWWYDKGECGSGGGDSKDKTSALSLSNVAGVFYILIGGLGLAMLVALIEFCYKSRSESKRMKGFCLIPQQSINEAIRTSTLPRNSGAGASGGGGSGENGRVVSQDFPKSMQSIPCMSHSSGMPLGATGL
# Chain of human Serotonin, 5-Hydroxytryptamine Receptor 3 (5HT3), HTR3A (gene 3359) (P46098 whole entry, looked up): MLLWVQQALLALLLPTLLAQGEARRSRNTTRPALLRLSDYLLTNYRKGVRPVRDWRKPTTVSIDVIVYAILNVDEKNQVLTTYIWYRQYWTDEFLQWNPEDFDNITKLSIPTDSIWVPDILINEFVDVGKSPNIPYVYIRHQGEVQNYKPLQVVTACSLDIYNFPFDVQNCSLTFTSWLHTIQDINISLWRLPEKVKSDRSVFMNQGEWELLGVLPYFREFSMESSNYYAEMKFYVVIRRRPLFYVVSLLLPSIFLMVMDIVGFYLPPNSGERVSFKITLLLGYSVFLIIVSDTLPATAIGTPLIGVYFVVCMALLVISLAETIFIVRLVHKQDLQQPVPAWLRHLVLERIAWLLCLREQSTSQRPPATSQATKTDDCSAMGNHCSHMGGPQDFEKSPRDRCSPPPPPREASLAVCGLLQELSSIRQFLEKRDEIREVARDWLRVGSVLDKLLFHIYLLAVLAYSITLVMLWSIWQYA
smiles,measurement,setting,value
COP(=O)(OC)C(O)C(Cl)(Cl)Cl (centres undefined),outcome,[1],inactive
Nc1nc(N)nc(NC2CC2)n1,outcome,NCBI gene 24521,inactive
Cc1cc(C2CC2)nc(Nc2ccccc2)n1,AC50,[2],9.68 µM (active)
C#CC(C)(C)NC(=O)c1cc(Cl)cc(Cl)c1,outcome,[3],inactive
CSc1nnc(C(C)(C)C)c(=O)n1N,outcome,NCBI gene 24521,inactive
same,outcome,[4],inactive
CCc1cccc(C)c1N(C(=O)CCl)C(C)COC (centres undefined),AC50,[5],14.7 µM (active)
CC1=NNC(=O)N(/N=C/c2cccnc2)C1,outcome,NCBI gene 24521,inactive
same,outcome,[6],inactive
CC(C1CC1)C(O)(Cn1cncn1)c1ccc(Cl)cc1 (centres undefined),outcome,[2],inactive
same,outcome,[3],inactive
CCc1cccc(CC)c1N(COC)C(=O)CCl,outcome,[5],inactive
same,outcome,[7],inactive
CC(C)=CC1C(C(=O)OCN2C(=O)C3=C(CCCC3)C2=O)C1(C)C (centres undefined),outcome,[5],inactive
same,AC50,[8],38.2 µM (active)
same,outcome,[9],inactive
CCC(=O)Nc1ccc(Cl)c(Cl)c1,outcome,[2],inactive
same,outcome,[3],inactive
COP(=O)(OC)OC(Br)C(Cl)(Cl)Br (centres undefined),outcome,NCBI gene 24521,inactive
CCc1cnc(C2=NC(C)(C(C)C)C(=O)N2)c(C(=O)O)c1 (centres undefined),outcome,[3],inactive
CCOC(=O)CC(SP(=O)(OC)OC)C(=O)OCC (centres undefined),outcome,[5],inactive
same,outcome,[3],inactive
O=[N+]([O-])c1cc(C(F)(F)F)c(Cl)c([N+](=O)[O-])c1Nc1ncc(C(F)(F)F)cc1Cl,outcome,[6],inactive
same,outcome,[3],inactive
CN(C)C(=O)Nc1cccc(C(F)(F)F)c1,AC50,NCBI gene 24521,10.9 µM (active)
CON=C(C(=O)OC)c1ccccc1CON=C(C)c1cccc(C(F)(F)F)c1,outcome,[9],inactive
same,outcome,[3],inactive
CCCOCC(=Nc1ccc(Cl)cc1C(F)(F)F)n1ccnc1,AC50,[5],12.1 µM (active)
same,outcome,[8],inactive
same,outcome,[2],inactive
COc1ccc(C(=CC(=O)N2CCOCC2)c2ccc(Cl)cc2)cc1OC,outcome,[5],inactive
same,outcome,NCBI gene 24521,inactive
same,outcome,[8],inactive
C[Si](Cn1cncn1)(c1ccc(F)cc1)c1ccc(F)cc1,outcome,[5],inactive
same,AC50,[8],25.7 µM (active)
same,AC50,[2],18.1 µM (active)
same,outcome,[3],inactive
CCCCOC(=O)c1ccccc1C(=O)O,outcome,[1],inactive
same,outcome,[6],inactive
CN1COCN(Cc2cnc(Cl)s2)C1=N[N+](=O)[O-],outcome,[8],inactive
Nc1c(Cl)cc([N+](=O)[O-])cc1Cl,outcome,[2],inactive
same,outcome,[3],inactive
CSc1nc(NC(C)C)nc(NC(C)C)n1,AC50,[2],11.9 µM (active)
FC(F)C(F)(F)OCC(Cn1cncn1)c1ccc(Cl)cc1Cl (centres undefined),AC50,[8],12.6 µM (active)
same,AC50,[2],25 µM (active)
same,outcome,[3],inactive
CNC(=O)ON=C(SC)C(=O)N(C)C,outcome,NCBI gene 24521,inactive
CN(C)[C@@H]1C(=O)C(C(N)=O)=C(O)[C@@]2(O)C(=O)C3=C(O)c4c(O)cccc4[C@@](C)(O)[C@H]3[C@H](O)[C@@H]12,outcome,[9],inactive
CCC(CC)Nc1c([N+](=O)[O-])cc(C)c(C)c1[N+](=O)[O-],outcome,[3],inactive
CCOP(=S)(OCC)Oc1ccc2c(C)c(Cl)c(=O)oc2c1,outcome,[5],inactive
S=C1NCCN1,outcome,[9],inactive
C#CCC1=C(C)C(OC(=O)C2C(C=C(C)C)C2(C)C)CC1=O (centres undefined),outcome,[4],inactive
CC[C@H](C)[C@H]1O[C@]2(C=C[C@@H]1C)C[C@@H]1C[C@@H](C/C=C(\C)[C@@H](O[C@H]3C[C@H](OC)[C@@H](O[C@H]4C[C@H](OC)[C@@H](NC)[C@H](C)O4)[C@H](C)O3)[C@@H](C)/C=C/C=C3\CO[C@@H]4[C@H](O)C(C)=C[C@@H](C(=O)O1)[C@]34O)O2,outcome,[1],inactive
same,outcome,[5],inactive
same,AC50,[8],4.83 µM (active)
same,AC50,[2],16.6 µM (active)
same,AC50,[6],1.56 µM (active)
same,AC50,[7],16.4 µM (active)
CCCCSP(=O)(SCCCC)SCCCC,outcome,[1],inactive
